Screens from PubChem BioAssay.
ST2 inh: inhibitors of human ST2 (IL1RL1) binding to IL-33, primary screen, biochemical, AlphaLISA | Interleukin-1 receptor-like 1 (Homo sapiens), Q01638 | AlphaLISA ST2-Fc/biotin-IL-33 interaction, 1 h | inhibition, % for hits at 17 µM | 78,000 tested, 2.3% active | AID 1259354, 2018; in the data active means inhibition above about 30%
Target sequence (Q01638 whole entry, looked up): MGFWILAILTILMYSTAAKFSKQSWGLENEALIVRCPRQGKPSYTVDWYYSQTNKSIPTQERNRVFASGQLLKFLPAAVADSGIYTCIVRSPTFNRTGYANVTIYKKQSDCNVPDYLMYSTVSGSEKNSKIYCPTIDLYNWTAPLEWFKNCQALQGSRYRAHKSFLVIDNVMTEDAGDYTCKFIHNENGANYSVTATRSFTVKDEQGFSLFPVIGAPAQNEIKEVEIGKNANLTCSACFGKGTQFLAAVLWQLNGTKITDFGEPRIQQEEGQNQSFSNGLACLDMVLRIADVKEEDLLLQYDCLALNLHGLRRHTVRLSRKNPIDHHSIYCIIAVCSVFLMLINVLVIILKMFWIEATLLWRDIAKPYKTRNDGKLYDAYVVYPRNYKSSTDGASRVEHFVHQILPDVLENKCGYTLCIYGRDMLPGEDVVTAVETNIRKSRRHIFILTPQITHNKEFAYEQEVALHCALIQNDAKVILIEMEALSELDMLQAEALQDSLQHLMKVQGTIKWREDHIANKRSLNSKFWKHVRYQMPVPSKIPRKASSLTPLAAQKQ
Numbers without * were called inactive; i = inactive. Many of the other results were omitted from the sample, so hits are more common in it than they were.

SMILES	ST2 inh
COc1cccc(OC)c1OCC(O)CN1CCCCC1 (configuration not stated)	i
O=C1NN(c2ccc(Cl)c(Cl)c2)C(=O)/C1=C/c1ccc(-c2ccc3c(c2)C(=O)NC3=O)o1	i
Cc1cc(Br)ccc1OCC(=O)Nc1ccc(F)cc1	i
COc1ccc(C2CC(C(F)(F)F)n3nc(C(=O)NC(C)(C)C)c(Cl)c3N2)cc1OC (configuration not stated)	i
CC1CCc2c(sc(NC(=O)c3cc(=O)c4ccccc4o3)c2C#N)C1 (configuration not stated)	i
Cc1cccc2oc(-c3cc(N=Cc4cc([N+](=O)[O-])ccc4O)ccc3O)nc12	32%*
CN1CCN(C(=O)C2COc3ccccc3O2)CC1=O (configuration not stated)	i
Cc1cc(C)c(-c2csc(NC(=O)CN3C(=O)CCC3=O)n2)c(C)c1	i
O=C(Cc1ccccc1)NCc1nc2ccccc2n1Cc1ccccc1F	i
COc1ccc(CNC(=O)c2ccc3c(c2)ncn3C2CCCC2)c(OC)c1	i
COc1ccc(NC(=O)C(Cc2ccccc2)N2C(=O)c3ccccc3C2=O)cc1 (configuration not stated)	i
Cc1nnc(NC(=O)c2ccc(C(C)(C)C)cc2)s1	i
COc1ccc(C(=O)OC(C)C(O)c2ccc(OC)cc2)cc1 (configuration not stated)	i
O=C(O)CNC(=O)CN1C(=O)c2cccc([N+](=O)[O-])c2C1=O	i
COc1cccc(C(=O)N2CCN=C2SCc2ccccc2F)c1OC	i
c1cncc(-c2nnc([C@H]3CCN(Cc4ccncc4)C3)o2)c1	i
O=C(c1cccc(F)c1)N1CCN=C1SCc1c(F)cccc1Cl	i
Cc1ccc2[nH]c3c(c2c1)CCCC3NCc1ccc(F)cc1 (configuration not stated)	32%*
CC1CCC(NC(=O)C2(C)CCC(=O)N2CCc2ccc(Cl)cc2)CC1 (configuration not stated)	i
O=C(Nc1cccc(-c2nc3ccccc3o2)c1)c1ccc([N+](=O)[O-])cc1Cl	i
CC(C)Oc1ccc(C(O)=C2C(=O)C(=O)N(c3ccccn3)C2c2cccs2)cc1 (configuration not stated)	i
O=C(c1ccccc1-c1ccccc1)N1CC(c2ccncc2)C1	i
OCC1(Cc2ccc(F)cc2F)CCCNC1 (configuration not stated)	i
COc1ccccc1N=Cc1c(O)ccc2oc3c(c12)CCCC3	31%*
COc1ccc(N2CC(NC(=O)c3ccc(Br)o3)CC2=O)cc1 (configuration not stated)	31%*
SMILES	ST2 inh
O=C1c2cccc([N+](=O)[O-])c2C(=O)N1c1nccs1	i
COc1ccccc1N(C)c1cc(F)c(F)c(F)c1F	i
O=[N+]([O-])c1ccc(C2Nc3c(cccc3C(F)(F)F)C3C=CCC32)cc1 (configuration not stated)	i
Cc1nn(-c2cccc(Cl)c2)c2c1C(c1cccc([N+](=O)[O-])c1)C(C#N)=C(N)O2 (configuration not stated)	45%*
c1cc(Cn2ccnc2-c2cnc[nH]2)c2cc[nH]c2c1	i
N#C/C(=C\Nc1ccc(F)cc1)c1nc(-c2cc3cc(Br)ccc3oc2=O)cs1	i
Cc1c(Cl)cccc1NC(=O)c1ccc([N+](=O)[O-])cc1	i
CCCCNC(=O)C1(O)c2cc(Br)ccc2NC(=O)N1c1ccccc1 (configuration not stated)	i
Cc1cc(C)n(CCC(=O)NCCc2c[nH]c3ccccc23)c(=O)n1	i
CCOC(=O)C1=C(C)Nc2nc(SCc3ccccc3)nn2C1c1ccccc1OCC (configuration not stated)	i
COc1ccc(/C=c2\sc3n(c2=O)CN(c2cccc(F)c2)CN=3)cc1	35%*
COC(=O)c1ccc(C(=O)Nc2nc3ccc4nc(C)sc4c3s2)cc1	30%*
CC1(C)OC2c3ccccc3OC3(C)CCC1CC23 (configuration not stated)	i
Cc1nn(C)c(C)c1C(=O)O	i
O=C1CC(c2ccc([N+](=O)[O-])cc2)=NN1c1cc(S(=O)(=O)O)ccc1Cl	i
Cc1ccc2oc(-c3ccc(NC(=O)c4ccc5c(c4)OCCO5)cc3O)nc2c1	32%*
CC(Cc1c[nH]c2ccccc12)NC(=O)C(c1ccccc1)c1ccccc1 (configuration not stated)	i
Cc1ccc(NC(=O)CCC(=O)O)c(C)c1	i
CCNC(=O)O[C@@H]1CO[C@H]2[C@@H]1OC[C@@H]2NC(=S)Nc1cccc(C(=O)OC)c1	34%*
O=C(C(Cl)Cl)N1CCN(c2ccc([N+](=O)[O-])cc2)CC1	i
Cc1ccccc1N=C1SCC(=O)N1c1ccccc1C	i
